In PubChem BioAssay AID720650 (Broad Institute, 2013):
A number with no mark means an inactive call. The source made the active and inactive calls. How the calls were made is not given here.

Experiment: Biochemical counterscreen for C difficile toxins, absence of UDPG, inhibitor dose response (AID 720650)
Conditions: series mostly up to 19.5 µM; activity change, negative = inhibition: at the top concentration

Row | Compound | activity change, negative = inhibition | AC50
1 | CCCNC(=O)Nc1ccc2c(c1)C(=O)N(C)[C@@H]1CC[C@H](CC(=O)NC3CCC3)O[C@H]1CO2 | -5.24% | –
2 | CN1C(=O)C(c2nnc(Nc3cccc4ccccc34)s2)C2CC1(C)Oc1ccccc12 (centres undefined) | -14.1% | –
3 | CNC(=O)C[C@H]1CC[C@@H]2[C@H](COc3ccc(NC(=O)Nc4ccc(C)cc4)cc3C(=O)N2C)O1 | – | > 39 µM
4 | COc1cccc(C(=O)C2CCCN(Cc3ccc(F)cc3)C2)c1 (centres undefined) | 11.8% | –
5 | Cc1ccc(-n2c(SCC(=O)O)nc3c(sc(=S)n3-c3ccc(C)c(C)c3)c2=O)cc1 | – | 13.7 µM (active)
6 | COc1cc2c(cc1O)CC[n+]1cc3c(OC)c(OC)ccc3cc1-2 | – | > 39 µM
7 | CCN(C(=O)CN1C(=O)NC2(CCC(C)CC2)C1=O)C1CCCCC1 (centres undefined) | -4.99% | –
8 | O=C(c1ccc(N2CCOCC2)c([N+](=O)[O-])c1)N1CCN(c2ccccc2F)CC1 | – | > 39 µM
9 | O=C(Nc1ccc(N2CCOCC2)c(Cl)c1)c1ccc(F)cc1 | -13.4% | –
10 | Cc1ccccc1S(=O)(=O)N1CCCc2nc(C)c(C)cc21 | – | > 39 µM
11 | CCOc1ccc(/C=N/n2nnnc2N)cc1O | 5.99% | –
12 | C/C(=N\NC(=O)c1ccccc1O)c1cccc(NC(=O)c2ccccc2)c1 | -12.3% | –
13 | Cc1nc(-c2ccccn2)nc(SCC(=O)c2ccc(F)cc2)c1Cl | -7.34% | –
14 | Oc1ccc(-c2nccs2)cc1 | – | 10.2 µM (active)
15 | O=C(Nc1ccc2c(c1)OCCO2)c1cc2ccccc2o1 | – | > 39 µM
16 | CN(C)c1ccc(/C=C/c2cccc[n+]2[O-])cc1 | -21.1% | –
17 | CCCNC(=O)C[C@H]1CC[C@@H]2[C@H](COc3ccc(NC(=O)c4ccc(Cl)cc4)cc3C(=O)N2C)O1 | – | > 39 µM
18 | Cc1ccccc1C(C(=O)NC1CCCCC1)N(C(=O)c1ccccn1)c1cccnc1 (centres undefined) | -0.409% | –
19 | COc1ccc(-c2cnc3c(c2)C(=O)N([C@@H](C)CO)C[C@H](C)[C@H](CN(C)C(=O)C2CCCCC2)O3)cc1 | -9.66% | –
20 | O=S(=O)(Cc1cccc(F)c1)c1c[nH]c2ccccc12 | – | > 39 µM

Row | Compound | activity change, negative = inhibition | AC50
21 | CCNC(=O)C[C@@H]1CC[C@H]2[C@@H](COc3ccc(NC(C)=O)cc3C(=O)N2C)O1 | 5.64% [at 21 µM] | –
22 | Cc1n[nH]c(=O)nc1Nc1ccc(O)cc1 | – | 11.8 µM (active)
23 | COc1ccc(/C=C2\CCCCC2=O)cc1 | -1.74% | –
24 | O=C(c1ccccc1F)N1CCN(c2ccc([N+](=O)[O-])c3cccnc23)CC1 | -4.63% | –
25 | COc1cc(C=NNC(=O)c2ccccc2-n2cccc2)ccc1O | 2.55% | –
26 | C/C(=N\Nc1cc(N2CCOCC2)ncn1)c1ccc(O)cc1 | -20.3% | –
27 | Cc1csc(N=Nc2ccc(N(C)C)cc2)[n+]1[O-] | – | > 39 µM
28 | C[C@@H]1CN([C@@H](C)CO)C(=O)c2c(c3ccccc3n2C)-c2ccccc2CO[C@@H]1CN(C)C | -5.57% [at 21 µM] | –
29 | COC(=O)[C@H]1C[C@@H]1[C@H](NP(=O)(c1ccccc1)c1ccccc1)c1ccccc1 | 1.05% | –
30 | COc1ccc(CNC(=O)C2CCN(S(=O)(=O)c3c(C)noc3/C=C/N(C)C)CC2)cc1 | -8.74% | –
31 | O=c1oc(-c2ccc(Br)cc2)nc2ccccc12 | -3.69% | –
32 | Cc1ccc(/C=C/c2onc(C)c2S(=O)(=O)N2CCC(C(=O)N3CCN(C)CC3)CC2)cc1 | -9.58% | –
33 | Oc1ccc(NC(=S)Nc2ccccc2)cc1 | – | 18.6 µM (active)
34 | O=C(C[C@H]1CC[C@H]2[C@@H](COC[C@H](O)CN2C(=O)Nc2ccc(Cl)c(Cl)c2)O1)NCc1ccncc1 | 8.56% | –
35 | CCN(C(=O)COC(=O)c1cccnc1SC)C1CCCCC1 | 2.92% | –
36 | CCCCN(C)c1c(C)nc2ccc(C(=O)NCc3cccs3)cn12 | – | 20.4 µM (active)
37 | CCCNC(=O)N1CC[C@@H]2[C@@H](CO)N(C)c3ccc(-c4ccc(F)cc4)cc3[C@@H]21 | – | 4.27 µM (active)
38 | Cc1cccc(-n2c(=O)c3ccccc3n3c(=S)[nH]nc23)c1C | -17.6% | –
39 | Cn1ncc(Cl)c1C(=O)N/N=C/c1cccc(OC2CSC2)c1 | – | > 39 µM
